Out of some 16,000 compounds screened, about 5,100 (32%) were called active. About 25% were inconclusive and are not listed. This is one part of the list. Unmarked numbers belong to inactive results. The call rests on the fitted dose curve; in most records, active means well fitted curve in the direction sought with a large enough effect; inconclusive means small, poorly fitted or top-dose-only effect, or effect the other way; inactive means no such curve, though single readings can be large or run the other way.
What follows are compounds tested against Cytochrome P450 3A4 (Homo sapiens) (UniProt P08684) (assay: Cytochrome panel assay with activity outcomes). Details: recombinant CYP, pro-luciferin dealkylation, luminescence, p450-cyp3a4; series mostly up to 57.1 µM.
Cytochrome P450 3A4 (Homo sapiens), sequence (P08684 whole entry, looked up): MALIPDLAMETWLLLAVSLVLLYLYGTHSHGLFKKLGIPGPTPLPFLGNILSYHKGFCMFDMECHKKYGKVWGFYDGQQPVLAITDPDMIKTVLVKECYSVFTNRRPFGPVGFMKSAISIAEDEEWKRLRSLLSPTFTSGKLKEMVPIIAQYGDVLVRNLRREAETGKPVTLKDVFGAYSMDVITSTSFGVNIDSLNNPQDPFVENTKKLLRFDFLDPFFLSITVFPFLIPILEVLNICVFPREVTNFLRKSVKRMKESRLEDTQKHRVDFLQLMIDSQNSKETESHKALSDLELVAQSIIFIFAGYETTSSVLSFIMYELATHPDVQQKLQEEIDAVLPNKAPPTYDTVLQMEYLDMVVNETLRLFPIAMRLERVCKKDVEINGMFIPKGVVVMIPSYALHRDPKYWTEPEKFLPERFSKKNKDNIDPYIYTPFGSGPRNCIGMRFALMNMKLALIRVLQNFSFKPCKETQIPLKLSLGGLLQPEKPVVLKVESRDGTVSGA
With `c1ccc2c(CSc3nnc(-c4ccncc4)o3)cccc2c1` the AC50 was 15.8 µM (active). For `COc1ccccc1CNc1cc(-c2ccccc2OC)ncn1`, the AC50 was 15.8 µM (active). For `Clc1ccccc1-c1nc(NCc2cccnc2)c2ccccc2n1`, the AC50 was 2.51 µM (active). With `CCC/C=C(\CCC)C(NC(=O)C(C)(C)C)c1ccc(C(=O)OC)cc1` (configuration not stated) the AC50 was 10 µM (active). `CCc1ccc(OCC(=O)NC(=S)Nc2ccc(F)cc2)c(Br)c1` was tested, and the activity, negative = inhibition was -0.136% [at 2.29 µM]. With `CCOc1ccc(NC(=O)CN2CCN(S(=O)(=O)c3ccc(Cl)cc3)CC2)cc1` the AC50 was 14.1 µM (active). In the case of `CC(C)(Oc1ccc([C@@H]2CC2(Cl)Cl)cc1)C(=O)O`, the AC50 is reported as “inactive”. With `CCCNC(=S)Nc1ccc(Br)cc1` the AC50 was “inactive”. Compound `CN(CCC(=O)O)S(=O)(=O)c1ccccc1` has an activity, negative = inhibition of -26.6% [at 11.4 µM]. Compound `NCS(=O)(=O)O` has an activity, negative = inhibition of -9.19% [at 11.4 µM]. Work on `CCOc1ccc(C(=O)Nc2ccccc2N2CCCC2)cc1` yielded an activity, negative = inhibition of -11.9% [at 2.29 µM]. Compound `COc1ccc(Oc2nc3ccccc3nc2C(F)(F)F)cc1` has an activity, negative = inhibition of 2.66% [at 2.29 µM]. With `O=C(CN1CCCC1)N/N=C/c1ccc(-c2cccc(Cl)c2)o1` the activity, negative = inhibition was 13.8% [at 2.29 µM]. With `O=C(NNC(=O)c1sc2ccccc2c1Cl)Nc1ccc(Cl)cc1` the AC50 was 12.6 µM (active). `CCCCCc1nc2c(=O)[nH]c3ccccc3c2o1` was tested, and the AC50 was “inactive”. `O=C(CN1CCN(CC(=O)Nc2ccccc2Cl)CC1)Nc1ccc2c(c1)OCCO2` was tested, and the AC50 was 14.1 µM (active). For `CC(=O)NCCC(=O)Nc1sc2c(c1-c1nc3ccccc3[nH]1)CCCC2`, the AC50 was 12.6 µM (active). Work on `C=CCOc1c2ccc(C(=O)NC3CCCc4ccccc43)cc2nn1C` (configuration not stated) yielded an activity, negative = inhibition of 3.25% [at 2.29 µM]. With `O=C(O)/C=C\c1ccc(O)c(O)c1` the AC50 was “inactive”. In the case of `N#CCSc1nc2cc(C(=O)N3CCCC3)ccc2c(=O)n1Cc1ccccc1`, the AC50 is reported as 12.6 µM (active). Work on `O=C(c1cc(Br)ccc1O)c1cc(Br)ccc1O` yielded an activity, negative = inhibition of -18.8% [at 11.4 µM]. In the case of `C=CC[C@@H]1C=C[C@H](O/N=C(\C)CCN2CCc3nc(-c4ccccc4)c(-c4ccccc4)cc3C2)[C@H](CO)O1`, the AC50 is reported as 3.98 µM (active). With `Nc1c(N=Nc2cccc(Cl)c2)c(=O)[nH]n1-c1ccccc1` the activity, negative = inhibition was -21.9% [at 2.29 µM]. In the case of `O=C(CN1C(=O)c2ccccc2C1=O)NC1(C(=O)O)CCCC1`, the activity, negative = inhibition is reported as -10.2% [at 11.4 µM]. `O=C(O)c1cc(-c2ccc3cc4c(cc3c2)OCO4)nc2ccccc12` was tested, and the activity, negative = inhibition was -17.7% [at 11.4 µM]. In the case of `Cn1c(CC(=O)Nc2ccc(Cl)c(Cl)c2)nnc1SCC(=O)N1CCN(c2ccccc2)CC1`, the AC50 is reported as 1.58 µM (active). `CCNc1ncc2nc(-c3ccc(F)cc3)c(=O)n(-c3ccccc3)c2n1` was tested, and the AC50 was “inactive”. `COC(=O)[C@@]1(Cc2ccccc2)[C@H]2c3cc(C(=O)N4CCCC4)n(Cc4ccc(C(F)(F)F)nc4)c3C[C@H]2CN1C(=O)c1ccccc1` was tested, and the AC50 was 3.16 µM (active). `CCOC(=O)CCN1C(=O)[C@H]2[C@H]3[C@H](O)[C@H](O)C/C(=N/OCC(C)C)[C@H]3CC[C@@H]2C1=O` was tested, and the activity, negative = inhibition was -22.9% [at 11.4 µM]. In the case of `C=CCNC(=O)C1CCN(S(=O)(=O)CC)CC1`, the AC50 is reported as “inactive”. For `Cc1ccc(CC(=O)N2CCN(c3cccc(C(F)(F)F)c3)CC2)cc1`, the AC50 was 3.98 µM (active). For `COCCN1C(=O)C(=O)/C(=C(/O)c2cccc(OC)c2)C1c1ccco1` (configuration not stated), the AC50 was “inactive”. For `COc1ccccc1-c1nccc(NCc2ccccc2)n1`, the AC50 was 15.8 µM (active). With `COc1ccc(/C=N/NC(=O)c2sccc2OCc2ccc(F)cc2)cc1OC` the activity, negative = inhibition was -9.08% [at 2.29 µM]. `O=c1c(-c2ccc(Cl)cc2)nc2cnc(N3CCNCC3)nc2n1Cc1cccs1` was tested, and the AC50 was 5.01 µM (active). For `COc1cc(-c2ccc(=O)[nH]n2)ccc1OC(F)F`, the AC50 was “inactive”. With `Cc1cc(C)c(NC(=O)NC(=O)c2ccc(F)cc2)c(C)n1` the AC50 was “inactive”. In the case of `CCOc1cc(CN2CCN(c3ccc(C(C)=O)cc3)CC2)ccc1OC`, the AC50 is reported as “inactive”. `Fc1ccc2c(c1)C(c1ccncc1)=NNC(c1ccc(Cl)cc1)=N2` was tested, and the AC50 was 1.78 µM (active). For `Cc1o[nH]c(=O)c1CC[C@H](N)C(=O)O`, the AC50 was “inactive”. With `Cc1ccc(-n2cc(C(=O)c3ccc4ccccc4c3O)cn2)cc1` the AC50 was “inactive”. Compound `O=C(O)c1cc(-c2ccc(-c3ccc(-c4cc(C(=O)O)c5cc(Cl)ccc5n4)cc3)cc2)nc2ccc(Cl)cc12` has an activity, negative = inhibition of 24.9% [at 11.4 µM]. For `CCN(CC)C(=O)c1cc2cc([N+](=O)[O-])ccc2s1`, the activity, negative = inhibition was 20.4% [at 11.4 µM]. For `CCSC(=N)N`, the AC50 was “inactive”. With `Cc1ccc(CNC(=O)CN2C(=O)COc3ccc(C)cc32)cc1` the AC50 was 1.78 µM (active). Work on `CN(C)CC(CN(C)C)c1ccccn1` yielded an activity, negative = inhibition of -2.93% [at 11.4 µM]. In the case of `N#C/C(=C\c1ccc(O)c(O)c1)C(=O)NCCc1ccccc1`, the AC50 is reported as 3.98 µM (active). In the case of `COCC(=O)N1CCC2(CCN(Cc3ccccc3)CC2)CC1`, the AC50 is reported as “inactive”. `O=C(Nc1c[nH]c(=O)[nH]c1=O)Oc1ccccc1` showed an activity, negative = inhibition of -22.1% [at 11.4 µM]. For `CC(Sc1nc(NCc2ccccc2)nc(N(C)C)n1)C(=O)Nc1ccccc1` (configuration not stated), the activity, negative = inhibition was -9.99% [at 2.29 µM]. `Clc1ccc(-c2nnc(CCc3ccccc3)o2)c(Cl)c1` showed an activity, negative = inhibition of 0.747% [at 2.29 µM]. In the case of `CO[C@]1(C2=NCCN2)COc2ccccc2O1`, the AC50 is reported as “inactive”. `COC(=O)c1ccccc1OCC(=O)N1CCN(c2ccc(Cl)cc2)CC1` was tested, and the AC50 was 15.8 µM (active). For `COc1ccc(C(=O)Nc2cc(OC)cc(OC)c2)cc1`, the AC50 was 14.1 µM (active). In the case of `CC(=O)NCCNc1ncncc1-c1ccccc1C`, the AC50 is reported as 2.51 µM (active). In the case of `CC(C)NCC[C@@H](O)c1cc2ccccc2o1`, the activity, negative = inhibition is reported as -4.13% [at 11.4 µM]. With `COc1cc(C(=O)NCCC(=O)NCc2ccc3c(c2)OCO3)cc(OC)c1OC` the AC50 was 0.447 µM (active). For `COc1ccc(C=NC(CO)C(O)c2ccc([N+](=O)[O-])cc2)cc1` (configuration not stated), the AC50 was 10 µM (active). `Cc1cc(Nc2ccccc2)nc(N)n1` was tested, and the AC50 was “inactive”. `O=C(c1ccccc1)c1nc2ccccc2n(CCCn2c(=O)c(C(=O)c3ccccc3)nc3ccccc32)c1=O` was tested, and the AC50 was 1.41 µM (active). For `CN(C)C(=O)c1ccc(-c2cc(N(C)Cc3ccco3)ncn2)cc1`, the AC50 was “inactive”. Compound `CC(=NC1CCCCC1)c1ccccc1O` has an activity, negative = inhibition of -3.59% [at 11.4 µM].
On the % scale 0 is the no-effect control and ±100 the full control effect.
